High-throughput results: PubChem, National Center for Advancing Translational Sciences (NCATS)
Compounds with a hit are over-represented: about 0.45% of the library has one in this group of screens.
Integrin act MD – integrin-mediated muscular dystrophy alleviation activation. Potency, µM (series often up to 38.3 µM), for inactives: top-dose activation, hits mostly activators. alpha7betagal myoblasts, beta-gal FDG fluorescence, 48 h. actives 0.064% (n = 350,000);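 also: potency is read from the fitted curve at half-maximal effect; 100% = response of the positive control SU9516; nearly all actives have a fitted effect of over 60% in size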
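Alpha7betagal+/- myoblasts (passage 13) were plated 16-24 hr, then exposed to compounds (1:260 dilution of DMSO stock) for 48 hours at 37C. After MPER lysis, β-galactosidase reporter activity was read as FDG fluorescence (ex 480/em 540) after 30 minutes.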
ERG-DNA inh – inhibitors of human ERG Ets domain-DNA interaction; P11308; fluorescence polarization, His-ERG Ets domain / labelled DNA; Potency, µM (top dose mostly 76.9 µM), inactives show at the top dose FP activity, negative = inhibition, most hits filed as inhibitors; actives 0.028% (n = 370,000); AID 624246; active = well fitted inhibition curve with a large enough effect in the polarisation, with a control signal flat; inconclusive = small, poorly fitted or top-dose-only effect, or effect the other way, or a change in a side signal; inactive = no such curve, though single readings can be large or run the other way; the % refers to the polarisation;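 also: polarization taken with two DNA probes labelled with fluorescein and Texas red; potency is read from the fitted curve at half-maximal effect; % of control where 0% means no effect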
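His-tagged ERG Ets domain (1 uM in the protein solution; 300mM KCl, 50mM Tris-HCl, 1mM EDTA, 1mM DTT, pH 7.5) received compound, then a probe mix of 5 nM fluorescein-DNA and 100nM Texas-615-DNA. Fluorescence polarization was read for both dyes.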
TRb-SRC2 inh – TRbeta-SRC2 interaction inhibition; P10828; TRbeta-SRC2 peptide binding, fluorescence polarization; receptor liganded with 1 µM T3; Potency, µM (titrated, usually from 106 µM), for inactives: at the top dose activity change, negative = inhibition, actives largely listed as inhibitors; actives 0.065% (n = 280,000); AID 1469;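 also: potency is read from the fitted curve at half-maximal effect; plate controls were bound peptide for no effect and peptide without receptor for full effect; nearly all actives have a fitted effect of over 50% in size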
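Binding of a 20-amino-acid Texas Red SRC2 peptide (20 nM) to TRb ligand-binding domain (0.6 uM) with agonist T3 at 1 uM was followed by fluorescence polarization after a 5 hr room-temperature incubation.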
CBFb RUNX1 block – blocks binding between human CBF-beta and RUNX1; Q01196+Q13951; AlphaScreen CBFb-His/RUNX1-biotin binding, biochemical; Potency, µM (top dose mostly 59.8 µM), without a hit: at the highest dose activity, negative = inhibition, most hits filed as inhibitors; 230,000 tested, under 10 active; AID 1477; also: % of control where 0% means no effect
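His-tagged CBF-beta and biotinylated RUNX1 (30 nM each) were premixed 20 min at room temperature, exposed to compound for 15 min, then given nickel-chelate and streptavidin AlphaScreen beads (50 ng each). After 90 min, AlphaScreen signal was read.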
RGS12 GoLoco inh – inhibitors of human Gai1-RGS12 GoLoco interaction (red fluorophore). Gai1:RGS12 GoLoco peptide FP, rhodamine, 10 min. P63096. actives 0.44% (n = 230,000). Potency, µM (doses to about 61.6 µM), without a hit: top-dose activity, negative = inhibition, usual class: inhibitors; active = well fitted inhibition curve with a large enough effect, not every such curve was filed as active; inactive = no such curve, though single readings can be large or run the other way; also: potency is read from the fitted curve at half-maximal effect; % is scaled to controls: 0 for no effect and ±100 for the full control effect; nearly all actives have a fitted effect of over 30% in size
Target sequence (P63096 whole entry, looked up): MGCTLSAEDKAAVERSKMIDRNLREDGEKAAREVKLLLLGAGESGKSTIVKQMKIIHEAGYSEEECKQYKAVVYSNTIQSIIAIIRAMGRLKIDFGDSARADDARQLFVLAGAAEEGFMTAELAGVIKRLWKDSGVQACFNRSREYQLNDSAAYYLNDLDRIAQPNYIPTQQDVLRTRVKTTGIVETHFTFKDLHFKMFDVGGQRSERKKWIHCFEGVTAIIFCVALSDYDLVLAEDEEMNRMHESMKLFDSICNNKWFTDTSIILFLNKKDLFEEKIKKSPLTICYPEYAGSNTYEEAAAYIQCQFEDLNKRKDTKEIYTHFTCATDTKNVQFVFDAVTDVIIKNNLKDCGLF
TexasRed fluor – counter-screen for TRb-SRC2 inhibitors: fluorescence interference | AID 1479 | actives 0.29% (n = 280,000) | Potency, µM (highest dose often 106 µM), without a hit: top-dose fluorescence change, negative = quenching | TRb/SRC2 Texas Red total fluorescence interference; active = well fitted curve in either direction with a large enough effect; inconclusive = small, poorly fitted or top-dose-only effect; also: potency is read from the fitted curve at half-maximal effect; % is scaled to controls: 0 for no effect and ±100 for the full control effect
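Human TRb ligand-binding domain at 0.6 uM with 20 nM Texas Red SRC2 peptide in Tris buffer containing 1 uM T3 and 5% DMSO, incubated with compound 5 h at ambient temperature. Total fluorescence (555/632 nm) calculated as parallel + 2 × perpendicular.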
An asterisk follows results filed as active; u = inconclusive; x = no result given; ! = a repeat was not active; [ ] = dose if it differs, or a comment. Unless noted, calls follow the shape of the dose curve; as a rule, active = well fitted curve in the direction sought with a large enough effect; inconclusive = small, poorly fitted or top-dose-only effect, or another doubt; inactive = no such curve, though single readings can be large; an effect the other way counts as inactive or inconclusive.

SMILES | Integrin act MD | ERG-DNA inh | TRb-SRC2 inh | CBFb RUNX1 block | RGS12 GoLoco inh | TexasRed fluor
CCn1c(CSc2nnc(-c3ccncc3)n2C)nc2cc(C(=O)O)ccc21 | -3% | 25µM* | 40µM* | 25% | 14µM* | 45µM*[fluorescent]
N#C/C(=C\c1ccccc1)c1nc(-c2cc3c(ccc4ccccc43)oc2=O)cs1 | x | -1% | -29%[53 µM] | x | x | 0.28µM*[quencher]
CCCCN1CCc2[nH]c(=S)[nH]c(=O)c2C1 | 12% | 0% | -22%[53 µM] | -2% | -18% | 0.71µM*[quencher]
COC(=O)c1c(NC(=O)CN2CCC3(O)CCCCC3C2c2ccc(OC)cc2OC)sc(C)c1C (configuration not stated) | -3% | -4% | u | 2% | 107% | 100µM*[quencher]
O=C1CCNc2c(Cl)cccc21 | -1% | 16% | -2% | 9% | 4.5µM* | -5%
C=C(C)C(=O)OCCOCC | x | x | -9% | 19% | x | u
CCC1CCCCC1 | x | x | -6% | 14% | x | -1%
Fc1ccccc1Cn1c2[n+](c3ccc(C(F)(F)F)cc31)CCCCC2 | -12% | -1% | -5% | 1% | 8% | -2%
COC(=O)N[C@@H](/C=C/c1ccccc1)C[N+](=O)[O-] | x | x | 2% | 10% | 2% | -1%
N#Cc1cccc(-c2nc3cnc(N4CCOCC4)nc3n(C3CC3)c2=O)c1 | x | x | x | x | 3.2µM* | x
CCC1(c2ccc(O)cc2)NC(=O)NC1=O (configuration not stated) | x | x | -5% | 8% | x | -1%
CCN(CCCc1ccccc1)CCCc1ccccc1 | x | 16% | 0% | 12% | 28µM*! | -1%
CCOP(=O)(OCC)/C(=N/OC(=O)c1ccc(OC)cc1)C(N)=O | -11% | 23% | -5% | 5% | 4.5µM* | 0%
CC(C)n1c(=S)[nH]c2c1c(=O)[nH]c(=O)n2C | -7% | -3% | 1% | 1% | 10µM* | 0%
CCCCCCCCCC[N+](C)(C)Cc1ccccc1 | x | x | 4%[201 µM] | x | x | -1%[201 µM]
COc1ccc(C2=Nn3c(nnc3-c3ccc(OC)c(OC)c3)SC2)cc1 | x | x | -5% | 11% | x | -2%
COc1ccc(-n2cc(C(=O)OCc3ccc(F)c(F)c3)c3ccccc3c2=O)cc1 | x | 7% | -21% | x | x | 0.079µM*[quencher]
O=C(NCc1ccccc1Cl)c1cnc(N2CCCCC2)c2ccccc12 | x | 7% | -15% | x | x | 1585µM*[quencher]
CC(C)=CC[C@@H](O)C1=CC(=O)c2c(O)ccc(O)c2C1=O | x | x | -3% | x | -18% | 28µM*[quencher]
CCOc1ccc(C2c3[nH]c4ccccc4c3CCN2C(=O)CSc2ccccc2)cc1 (configuration not stated) | x | 5% | -16% | x | x | 2.8µM*[quencher]
CCCCc1nc2ccccc2c(N)c1CCC (tested in a mixture with another compound) | 11µM* | 0% | 9% | -5% | -31% | 11%
COC(=O)C(C(=O)OC)[C@@H](NC(=O)OCc1ccccc1)c1ccccc1 | x | x | 5% | 9% | 1% | 1%
O=C(C1=C(O)C(=O)N(CCN2CCOCC2)C1c1ccc(Cl)cc1)c1cc2ccccc2o1 (configuration not stated) | -3% | -3% | x | x | x | x
C[C@H](NC(=O)[C@@H](N)Cc1ccc(O)cc1)C(=O)NCC(=O)N[C@H]1CSSC[C@@H](C(=O)O)NC(=O)[C@H](CO)NC(=O)[C@H]([C@@H](C)O)NC(=O)[C@H](Cc2ccccc2)NC(=O)[C@H]([C@@H](C)O)NC(=O)[C@H](CCCCN)NC(=O)[C@@H](Cc2c[nH]c3ccccc23)NC(=O)[C@H](Cc2ccccc2)NC(=O)[C@H](Cc2ccccc2)NC(=O)[C@H](CC(N)=O)NC(=O)[C@H](CCCCN)NC1=O | x | x | 1% | -2% | x | -3%
C[n+]1c(/C=C/c2ccc3c(c2)OCO3)ccc2ccccc21 | 12% | -16% | 3% | -5% | -4% | -1%
CCCCS(=O)(=O)N1CCCC(C(=O)NCCc2ccccc2)C1 (configuration not stated) | 7.1µM* | 0% | x | x | x | x
